Source: the supplement of paper PMC3724861
This excerpt belongs to a sample that is enriched for hits. The hit rate among all sequences tested is not known here.

System: T1, Caupolican (Caup) homeodomain DNA-binding domain
T1 sequence: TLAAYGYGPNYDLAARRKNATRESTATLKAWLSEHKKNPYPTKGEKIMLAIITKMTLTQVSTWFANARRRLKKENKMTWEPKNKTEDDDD
Assay: PBM E-score (8-mer, recovered from the published 9-mer minima) (E-score (dimensionless, -0.5 to 0.5)); Drosophila protein; higher = stronger relative binding preference, active = 0.31 or more
How it was run: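 An enrichment score, with higher meaning stronger, expresses relative binding preference for each short DNA word. The protein used was Caup's homeodomain DNA-binding domain (residues 214-303), produced by in vitro transcription and translation and tested at 100 nM on custom-designed protein binding microarrays. The 8-mer values were recovered from published 9-mer scores, each equal to the lower of its two constituent 8-mer scores.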

Sequence | PBM E-score
GTTGTAGA | 0.291 (inactive)
CGTATCAA | 0.0341 (inactive)
ACAACATC | 0.356 (active)
ACTACAAC | 0.363 (active)
GATATACA | 0.263 (inactive)
AGATGCTA | 0.0221 (inactive)
AACATGTG | 0.402 (active)
AGGTTACC | -0.0352 (inactive)
TCTGTTCA | 0.0822 (inactive)
AAAGTACA | 0.276 (inactive)
AAGTGGCT | -0.132 (inactive)
CAGCCTGG | -0.164 (inactive)
CCAGCGGG | -0.276 (inactive)
TGCGCCCA | -0.134 (inactive)
GATGTTTA | 0.247 (inactive)
CGGGACAA | 0.0647 (inactive)
ATCCTTCG | -0.116 (inactive)
AGTTGGAG | -0.129 (inactive)
AGCACATG | 0.164 (inactive)
ATCTGTTG | 0.128 (inactive)
CGTAAAAC | -0.0282 (inactive)
ATGTCAGA | 0.336 (active)
GCGTTTAC | -0.0438 (inactive)
GTATAACA | 0.338 (active)

Sequence | PBM E-score
GGTGTCAA | 0.197 (inactive)
TCGGCAAA | -0.0466 (inactive)
CAGTTAAG | 0.0884 (inactive)
CCTTCTAC | -0.131 (inactive)
TAACACCA | 0.247 (inactive)
ATGTTAAA | 0.353 (active)
AACAAAAT | 0.209 (inactive)
GCTGTACA | 0.268 (inactive)
ATGTGTTA | ≥ 0.323 (active)
GAGATGCA | -0.024 (inactive)
ACAAACAT | 0.368 (active)
GTGTATCA | 0.276 (inactive)
GCGACAGA | 0.0849 (inactive)
CAAGCCCC | -0.174 (inactive)
TGCGATAA | 0.101 (inactive)
ATGTTTAA | 0.367 (active)
TACAAGGA | 0.352 (active)
ATTACGTA | 0.173 (inactive)
TCCTGTAA | 0.2 (inactive)
CGTGTCAC | 0.334 (active)
CTGACAAG | 0.341 (active)
AAACACAT | 0.229 (inactive)
GTGACACA | 0.245 (inactive)
ACATAACC | 0.22 (inactive)

Sequence | PBM E-score
CTCCAGTC | -0.121 (inactive)
ATTGTACC | 0.2 (inactive)
ACCATGCT | 0.14 (inactive)
CAGCACGG | -0.0332 (inactive)
GTGGCGAA | -0.0979 (inactive)
AGAAAGCA | 0.0369 (inactive)
CACGCACA | 0.0915 (inactive)
TCGTCAGA | -0.0168 (inactive)
ATGTGTGG | 0.0766 (inactive)
TCAGTTAA | 0.0667 (inactive)
AGGATGGA | -0.124 (inactive)
ACCGCGTC | -0.0819 (inactive)
TCATCGCA | 0.065 (inactive)
ATTACATC | 0.374 (active)
TAATACAA | 0.278 (inactive)
ACAAGAAT | 0.307 (inactive)
AATGTAGC | 0.0881 (inactive)
ATGTAGAA | 0.281 (inactive)
GGCTTGGA | -0.0906 (inactive)
CTATGACA | 0.223 (inactive)
AAGTTGAC | 0.0758 (inactive)
AGGAGTTG | 0.0303 (inactive)
TATCTAGA | 0.0449 (inactive)
GTCGATAA | 0.0563 (inactive)

Sequence | PBM E-score
GTTAAGGA | 0.00704 (inactive)
GCAAAGGC | -0.087 (inactive)
CGGTTACA | 0.183 (inactive)
CTGTACTC | 0.082 (inactive)
GCTTGTCC | 0.305 (inactive)
GTATTACA | 0.288 (inactive)
GCGAGAGA | -0.0945 (inactive)
CATTTCTA | 0.102 (inactive)
GGGTGTGA | -0.0838 (inactive)
GACTCGCA | -0.115 (inactive)
AGGTTGTA | ≥ 0.333 (active)
TGATAACA | 0.322 (active)
CTCATCTC | -0.158 (inactive)
AGGTAGGA | -0.0302 (inactive)
CTTAGACA | 0.0709 (inactive)
ACCTGCAA | -0.023 (inactive)
ACACATAA | 0.291 (inactive)
ACATGTGG | 0.308 (inactive)
ACCAGTTC | -0.0567 (inactive)
TCTGTCAA | 0.157 (inactive)
CTTAAACA | 0.159 (inactive)
AATCTAGT | 0.0691 (inactive)
CTGTACCA | 0.186 (inactive)
CTTGTTAA | 0.327 (active)

Sequence | PBM E-score
AGACATGC | 0.303 (inactive)
TATACATA | 0.326 (active)
ACGCTGTC | 0.0456 (inactive)
TCTAACAA | 0.177 (inactive)
ATCATGGC | -0.0613 (inactive)
AGTACATA | 0.381 (active)
CTTCCGCA | -0.0665 (inactive)
CTACAACC | 0.281 (inactive)
AAAACACT | 0.0862 (inactive)
ATCTCTGG | -0.00282 (inactive)
GCCATGGA | -0.137 (inactive)
GCCCCTCA | -0.223 (inactive)
TCATGTCA | 0.391 (active)
ATCACTAG | 0.138 (inactive)
GGAGCCGA | -0.213 (inactive)
GTGTACAC | 0.389 (active)
CTACATTC | 0.119 (inactive)
CGCACAAC | 0.0805 (inactive)
ACTGTATA | 0.143 (inactive)
AATATACA | 0.322 (active)
ATTTGACA | 0.347 (active)
ACACGGAG | 0.131 (inactive)
CTCGACAC | 0.105 (inactive)
CATGTTTC | 0.355 (active)

Sequence | PBM E-score
GATGTAGC | 0.166 (inactive)
CTTTGACA | 0.223 (inactive)
ATACAATA | 0.26 (inactive)
CGATGTAC | 0.374 (active)
GGATCGCA | 0.00822 (inactive)
ATGTTTAG | 0.284 (inactive)
AATGTCAA | 0.235 (inactive)
AGACATCA | 0.197 (inactive)
GATTACAA | 0.314 (active)
AGTGTAAC | 0.2 (inactive)
ACGTGTGC | 0.0653 (inactive)
TCATCACA | 0.14 (inactive)
TATTACAA | 0.341 (active)
AACATACT | 0.31 (active)
GTCGTGGA | -0.0165 (inactive)
CTACAAGC | 0.29 (inactive)
CACTTGTA | 0.318 (active)
TAACATCA | 0.305 (inactive)
CAGGTACG | -0.00719 (inactive)
CAACATGG | 0.295 (inactive)
TACAACAA | 0.387 (active)
GGGTACTA | 0.152 (inactive)
AGCTGTAA | 0.166 (inactive)
AGAGGTGG | -0.107 (inactive)

Sequence | PBM E-score
CCAATCAA | 0.0187 (inactive)
AACGACAA | 0.241 (inactive)
AATGTAAG | 0.214 (inactive)
GACATACC | 0.169 (inactive)
AGGTACAC | 0.297 (inactive)
ATACATGC | 0.374 (active)
CAATGTCG | 0.227 (inactive)
ACTACATG | 0.428 (active)
ATCTGTGC | 0.0661 (inactive)
GTCTTGAA | 0.0106 (inactive)
CGACGATC | 0.00125 (inactive)
TTGTTAAA | 0.23 (inactive)
GGTCTCCA | -0.147 (inactive)
ACTGTAAA | 0.154 (inactive)
GACTTGCA | 0.0909 (inactive)
AAAGGTAC | 0.12 (inactive)
ATATAACA | 0.372 (active)
ACCATGGC | 0.0502 (inactive)
CATAGAGA | 0.113 (inactive)
ATGTACAC | 0.441 (active)
ACCGCGGA | -0.137 (inactive)
ACGCAATG | 0.0404 (inactive)
TCATGAGA | 0.0179 (inactive)
CATGTAAC | 0.431 (active)

Sequence | PBM E-score
ACATGCTC | 0.334 (active)
CACAAGAA | 0.0855 (inactive)
CTACATGC | 0.369 (active)
TTAAACAA | 0.23 (inactive)
CTGAAATA | 0.0494 (inactive)
ACAACAGG | 0.192 (inactive)
AATGTCGA | 0.212 (inactive)
ACCACCAC | 0.0458 (inactive)
AGATGACA | 0.227 (inactive)
GTTGTCAA | 0.339 (active)
CATTGTAG | 0.0869 (inactive)
AATATGTA | 0.328 (active)
ATTCAGTC | 0.00318 (inactive)
AGATACAT | 0.368 (active)
ATAGCTCA | -0.0365 (inactive)
CCACATGA | 0.124 (inactive)
TCATGCAA | 0.146 (inactive)
AATGTTGT | 0.368 (active)
GCACACAA | 0.0665 (inactive)
ACAGCAAT | 0.163 (inactive)
GCGCCACA | -0.129 (inactive)
ATATAACC | 0.0533 (inactive)
CAACATCC | 0.238 (inactive)
GACAACAA | 0.342 (active)

Sequence | PBM E-score
GCATGTGA | 0.176 (inactive)
AAAATGTA | 0.166 (inactive)
TGGTCAAA | 0.0685 (inactive)
CTTGTAGA | 0.248 (inactive)
ATACAACC | 0.258 (inactive)
ATAATCAG | 0.101 (inactive)
GTGGTACA | 0.277 (inactive)
CACGAAAG | 0.0338 (inactive)
GACGTGTA | 0.344 (active)
CACTGATG | 0.107 (inactive)
TAACTACA | 0.348 (active)
ATGTAAAC | 0.36 (active)
AACATGGG | 0.351 (active)
CTGTTAAA | 0.108 (inactive)
GATGAACA | 0.196 (inactive)
TTGTCAAA | 0.316 (active)
GGCTAGGA | -0.114 (inactive)
AACTTCAT | 0.108 (inactive)
CACTTCCG | -0.121 (inactive)
CTCGCACA | -0.0236 (inactive)
CGTGTGTA | 0.283 (inactive)
AATGTTGG | 0.115 (inactive)
GGTGATAA | 0.0536 (inactive)
CAACTTGA | 0.0844 (inactive)

Sequence | PBM E-score
AATTAGAG | 0.00042 (inactive)
CCTCACAA | -0.0288 (inactive)
AACGATGT | 0.35 (active)
AAACATAC | 0.292 (inactive)
GATAACAA | 0.32 (active)
ATACAGGA | 0.13 (inactive)
ATGCGGGA | -0.0659 (inactive)
ACGTTACA | 0.282 (inactive)
GTTCCCAA | -0.045 (inactive)
TACATGGA | 0.413 (active)
CTCTGTAC | 0.137 (inactive)
GTAACAGA | 0.211 (inactive)
AAATGTCA | 0.266 (inactive)
CATCTAGG | -0.0637 (inactive)
AGACAAGA | 0.256 (inactive)
GGGACATA | 0.113 (inactive)
CCGAGGGC | -0.267 (inactive)
ATGCAATA | 0.197 (inactive)
